Source: the supplement of paper PMC11732987, “Enantioselective OTUD7B fragment discovery through chemoproteomics screening and high-throughput optimisation” (Communications Chemistry, 2025)

Tests used:
Assay in all cases: log2 ratio of Biotin-Ahx-Ub-VS probe labelling (fragment/DMSO); higher = less target engagement (more negative = stronger competition), active = hit call of the paper (q ≤ 0.05, log2 ratio ≤ -1)
Details in all cases: compound concentration: 200 uM; treatment time: 3 h
[1] = molecular target: USP34 (UniProt Q70CQ2)
How it was run: (§1)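 HEK293T lysate (495 µg per sample, in Tris/CHAPS/IGEPAL buffer with protease inhibitors) was treated in triplicate with fragment at 200 µM or with DMSO for 3 h. It was then treated with Biotin-Ahx-Ub-VS (0.5 µM final) for 1 h. Labelled DUBs were NeutrAvidin-enriched, digested with LysC and trypsin, and run by diaPASEF LC-MS/MS. Spectronaut label-free quantities were global-median-normalised. Values are average log2 ratios fragment/DMSO by unpaired t-test, using proteins with ≥2 unique peptides.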

[2] = molecular target: T1, USP36 (UniProt Q9P275)
T1 sequence (whole entry): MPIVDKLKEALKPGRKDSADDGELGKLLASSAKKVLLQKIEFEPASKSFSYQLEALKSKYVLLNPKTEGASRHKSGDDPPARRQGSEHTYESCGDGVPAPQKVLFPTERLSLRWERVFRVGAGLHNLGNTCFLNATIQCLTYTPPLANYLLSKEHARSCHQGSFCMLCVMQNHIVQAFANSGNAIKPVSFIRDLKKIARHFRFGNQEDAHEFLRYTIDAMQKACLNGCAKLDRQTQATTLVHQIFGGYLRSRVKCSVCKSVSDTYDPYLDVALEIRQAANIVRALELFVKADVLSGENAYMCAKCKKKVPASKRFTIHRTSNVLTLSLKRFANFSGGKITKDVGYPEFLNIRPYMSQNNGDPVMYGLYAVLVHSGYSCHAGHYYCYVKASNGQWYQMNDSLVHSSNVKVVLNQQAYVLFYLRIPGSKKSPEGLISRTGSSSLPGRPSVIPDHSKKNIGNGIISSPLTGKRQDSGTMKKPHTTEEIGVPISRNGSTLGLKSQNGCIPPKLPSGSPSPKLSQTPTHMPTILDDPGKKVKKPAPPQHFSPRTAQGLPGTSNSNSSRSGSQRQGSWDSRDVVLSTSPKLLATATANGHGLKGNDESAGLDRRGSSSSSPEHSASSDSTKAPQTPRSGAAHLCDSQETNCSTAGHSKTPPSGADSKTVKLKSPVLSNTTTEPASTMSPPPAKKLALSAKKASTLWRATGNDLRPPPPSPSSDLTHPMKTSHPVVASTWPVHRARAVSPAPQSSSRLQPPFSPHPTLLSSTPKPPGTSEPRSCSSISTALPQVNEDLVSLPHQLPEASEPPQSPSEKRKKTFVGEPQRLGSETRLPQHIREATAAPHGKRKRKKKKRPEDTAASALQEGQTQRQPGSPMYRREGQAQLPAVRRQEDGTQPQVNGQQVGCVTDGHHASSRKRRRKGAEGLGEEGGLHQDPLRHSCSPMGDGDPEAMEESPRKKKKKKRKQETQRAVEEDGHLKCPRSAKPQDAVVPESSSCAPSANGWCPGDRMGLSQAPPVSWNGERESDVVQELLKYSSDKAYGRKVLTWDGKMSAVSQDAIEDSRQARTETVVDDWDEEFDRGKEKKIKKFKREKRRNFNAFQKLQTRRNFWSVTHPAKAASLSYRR
How it was run: as §1

[3] = molecular target: T2, USP38 (UniProt Q8NB14)
T2 sequence (whole entry): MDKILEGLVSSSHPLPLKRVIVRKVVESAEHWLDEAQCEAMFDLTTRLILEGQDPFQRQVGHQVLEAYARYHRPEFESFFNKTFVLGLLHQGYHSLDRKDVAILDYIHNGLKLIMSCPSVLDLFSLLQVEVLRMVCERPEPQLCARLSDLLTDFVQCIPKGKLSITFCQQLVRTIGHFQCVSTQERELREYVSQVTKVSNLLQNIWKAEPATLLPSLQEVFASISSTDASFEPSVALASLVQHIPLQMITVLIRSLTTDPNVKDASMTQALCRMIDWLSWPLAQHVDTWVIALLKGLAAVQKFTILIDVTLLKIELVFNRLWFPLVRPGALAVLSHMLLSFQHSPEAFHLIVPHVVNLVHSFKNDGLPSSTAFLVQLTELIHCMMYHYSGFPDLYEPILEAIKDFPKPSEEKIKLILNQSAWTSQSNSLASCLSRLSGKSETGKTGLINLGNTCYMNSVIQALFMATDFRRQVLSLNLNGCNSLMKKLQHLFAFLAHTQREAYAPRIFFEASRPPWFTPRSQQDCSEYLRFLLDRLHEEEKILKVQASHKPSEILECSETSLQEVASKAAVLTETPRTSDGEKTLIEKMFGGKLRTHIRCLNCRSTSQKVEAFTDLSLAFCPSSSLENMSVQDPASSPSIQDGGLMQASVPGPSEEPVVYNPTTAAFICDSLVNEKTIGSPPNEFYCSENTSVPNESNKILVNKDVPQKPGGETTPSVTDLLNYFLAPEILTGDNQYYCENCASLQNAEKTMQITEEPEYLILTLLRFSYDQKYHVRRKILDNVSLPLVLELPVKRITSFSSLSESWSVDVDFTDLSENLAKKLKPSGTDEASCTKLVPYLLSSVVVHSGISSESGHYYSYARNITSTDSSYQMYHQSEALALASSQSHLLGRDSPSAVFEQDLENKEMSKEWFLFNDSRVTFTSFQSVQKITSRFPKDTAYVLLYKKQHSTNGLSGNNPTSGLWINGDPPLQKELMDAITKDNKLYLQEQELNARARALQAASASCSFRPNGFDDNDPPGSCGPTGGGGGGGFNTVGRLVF
How it was run: as §1

[4] = molecular target: T3, USP39 (UniProt Q53GS9)
T3 sequence (whole entry): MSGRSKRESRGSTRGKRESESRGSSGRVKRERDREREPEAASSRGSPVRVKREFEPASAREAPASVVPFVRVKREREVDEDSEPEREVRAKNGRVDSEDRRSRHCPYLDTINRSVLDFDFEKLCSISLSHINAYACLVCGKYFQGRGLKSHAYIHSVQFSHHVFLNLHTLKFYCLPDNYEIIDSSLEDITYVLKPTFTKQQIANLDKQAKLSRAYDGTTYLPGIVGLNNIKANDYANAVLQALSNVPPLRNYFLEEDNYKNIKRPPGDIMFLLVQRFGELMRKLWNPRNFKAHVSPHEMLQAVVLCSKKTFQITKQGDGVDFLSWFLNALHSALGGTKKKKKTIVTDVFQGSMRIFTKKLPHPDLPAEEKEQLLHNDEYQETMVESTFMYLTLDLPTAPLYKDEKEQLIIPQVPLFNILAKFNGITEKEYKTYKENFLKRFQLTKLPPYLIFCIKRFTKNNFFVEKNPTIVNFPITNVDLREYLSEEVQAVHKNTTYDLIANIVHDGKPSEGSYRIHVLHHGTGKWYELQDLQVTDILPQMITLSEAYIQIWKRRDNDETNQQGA
How it was run: as §1

[5] = molecular target: T4, USP4 (UniProt Q13107)
T4 sequence (whole entry): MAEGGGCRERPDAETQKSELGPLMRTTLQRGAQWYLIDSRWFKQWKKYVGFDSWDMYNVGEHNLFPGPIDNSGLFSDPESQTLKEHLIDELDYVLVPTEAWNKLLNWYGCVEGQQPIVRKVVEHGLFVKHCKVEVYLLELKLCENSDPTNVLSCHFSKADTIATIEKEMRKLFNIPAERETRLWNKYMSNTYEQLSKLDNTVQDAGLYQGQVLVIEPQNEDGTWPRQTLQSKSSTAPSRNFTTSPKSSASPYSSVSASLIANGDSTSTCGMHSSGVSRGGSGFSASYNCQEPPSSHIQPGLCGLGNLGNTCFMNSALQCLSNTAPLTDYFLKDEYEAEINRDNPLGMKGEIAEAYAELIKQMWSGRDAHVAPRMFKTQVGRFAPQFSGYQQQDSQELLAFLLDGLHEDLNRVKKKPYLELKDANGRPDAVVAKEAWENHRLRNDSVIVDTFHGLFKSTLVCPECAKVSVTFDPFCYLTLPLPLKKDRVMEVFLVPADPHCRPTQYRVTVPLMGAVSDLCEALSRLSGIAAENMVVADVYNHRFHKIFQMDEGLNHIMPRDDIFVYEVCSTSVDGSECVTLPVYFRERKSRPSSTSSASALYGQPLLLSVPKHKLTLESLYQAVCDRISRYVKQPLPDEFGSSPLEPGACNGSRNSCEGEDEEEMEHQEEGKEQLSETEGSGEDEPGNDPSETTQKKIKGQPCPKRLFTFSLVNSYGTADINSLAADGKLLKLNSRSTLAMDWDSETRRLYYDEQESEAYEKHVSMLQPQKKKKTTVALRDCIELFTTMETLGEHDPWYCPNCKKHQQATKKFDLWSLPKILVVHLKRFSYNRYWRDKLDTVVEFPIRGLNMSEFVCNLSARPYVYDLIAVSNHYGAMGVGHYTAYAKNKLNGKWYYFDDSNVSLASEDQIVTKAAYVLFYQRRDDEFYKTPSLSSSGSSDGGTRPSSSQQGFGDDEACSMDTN
How it was run: as §1

Measured: log2 ratio of Biotin-Ahx-Ub-VS probe labelling

Chain of USP34 (Q70CQ2 whole entry, the tested form may be a part): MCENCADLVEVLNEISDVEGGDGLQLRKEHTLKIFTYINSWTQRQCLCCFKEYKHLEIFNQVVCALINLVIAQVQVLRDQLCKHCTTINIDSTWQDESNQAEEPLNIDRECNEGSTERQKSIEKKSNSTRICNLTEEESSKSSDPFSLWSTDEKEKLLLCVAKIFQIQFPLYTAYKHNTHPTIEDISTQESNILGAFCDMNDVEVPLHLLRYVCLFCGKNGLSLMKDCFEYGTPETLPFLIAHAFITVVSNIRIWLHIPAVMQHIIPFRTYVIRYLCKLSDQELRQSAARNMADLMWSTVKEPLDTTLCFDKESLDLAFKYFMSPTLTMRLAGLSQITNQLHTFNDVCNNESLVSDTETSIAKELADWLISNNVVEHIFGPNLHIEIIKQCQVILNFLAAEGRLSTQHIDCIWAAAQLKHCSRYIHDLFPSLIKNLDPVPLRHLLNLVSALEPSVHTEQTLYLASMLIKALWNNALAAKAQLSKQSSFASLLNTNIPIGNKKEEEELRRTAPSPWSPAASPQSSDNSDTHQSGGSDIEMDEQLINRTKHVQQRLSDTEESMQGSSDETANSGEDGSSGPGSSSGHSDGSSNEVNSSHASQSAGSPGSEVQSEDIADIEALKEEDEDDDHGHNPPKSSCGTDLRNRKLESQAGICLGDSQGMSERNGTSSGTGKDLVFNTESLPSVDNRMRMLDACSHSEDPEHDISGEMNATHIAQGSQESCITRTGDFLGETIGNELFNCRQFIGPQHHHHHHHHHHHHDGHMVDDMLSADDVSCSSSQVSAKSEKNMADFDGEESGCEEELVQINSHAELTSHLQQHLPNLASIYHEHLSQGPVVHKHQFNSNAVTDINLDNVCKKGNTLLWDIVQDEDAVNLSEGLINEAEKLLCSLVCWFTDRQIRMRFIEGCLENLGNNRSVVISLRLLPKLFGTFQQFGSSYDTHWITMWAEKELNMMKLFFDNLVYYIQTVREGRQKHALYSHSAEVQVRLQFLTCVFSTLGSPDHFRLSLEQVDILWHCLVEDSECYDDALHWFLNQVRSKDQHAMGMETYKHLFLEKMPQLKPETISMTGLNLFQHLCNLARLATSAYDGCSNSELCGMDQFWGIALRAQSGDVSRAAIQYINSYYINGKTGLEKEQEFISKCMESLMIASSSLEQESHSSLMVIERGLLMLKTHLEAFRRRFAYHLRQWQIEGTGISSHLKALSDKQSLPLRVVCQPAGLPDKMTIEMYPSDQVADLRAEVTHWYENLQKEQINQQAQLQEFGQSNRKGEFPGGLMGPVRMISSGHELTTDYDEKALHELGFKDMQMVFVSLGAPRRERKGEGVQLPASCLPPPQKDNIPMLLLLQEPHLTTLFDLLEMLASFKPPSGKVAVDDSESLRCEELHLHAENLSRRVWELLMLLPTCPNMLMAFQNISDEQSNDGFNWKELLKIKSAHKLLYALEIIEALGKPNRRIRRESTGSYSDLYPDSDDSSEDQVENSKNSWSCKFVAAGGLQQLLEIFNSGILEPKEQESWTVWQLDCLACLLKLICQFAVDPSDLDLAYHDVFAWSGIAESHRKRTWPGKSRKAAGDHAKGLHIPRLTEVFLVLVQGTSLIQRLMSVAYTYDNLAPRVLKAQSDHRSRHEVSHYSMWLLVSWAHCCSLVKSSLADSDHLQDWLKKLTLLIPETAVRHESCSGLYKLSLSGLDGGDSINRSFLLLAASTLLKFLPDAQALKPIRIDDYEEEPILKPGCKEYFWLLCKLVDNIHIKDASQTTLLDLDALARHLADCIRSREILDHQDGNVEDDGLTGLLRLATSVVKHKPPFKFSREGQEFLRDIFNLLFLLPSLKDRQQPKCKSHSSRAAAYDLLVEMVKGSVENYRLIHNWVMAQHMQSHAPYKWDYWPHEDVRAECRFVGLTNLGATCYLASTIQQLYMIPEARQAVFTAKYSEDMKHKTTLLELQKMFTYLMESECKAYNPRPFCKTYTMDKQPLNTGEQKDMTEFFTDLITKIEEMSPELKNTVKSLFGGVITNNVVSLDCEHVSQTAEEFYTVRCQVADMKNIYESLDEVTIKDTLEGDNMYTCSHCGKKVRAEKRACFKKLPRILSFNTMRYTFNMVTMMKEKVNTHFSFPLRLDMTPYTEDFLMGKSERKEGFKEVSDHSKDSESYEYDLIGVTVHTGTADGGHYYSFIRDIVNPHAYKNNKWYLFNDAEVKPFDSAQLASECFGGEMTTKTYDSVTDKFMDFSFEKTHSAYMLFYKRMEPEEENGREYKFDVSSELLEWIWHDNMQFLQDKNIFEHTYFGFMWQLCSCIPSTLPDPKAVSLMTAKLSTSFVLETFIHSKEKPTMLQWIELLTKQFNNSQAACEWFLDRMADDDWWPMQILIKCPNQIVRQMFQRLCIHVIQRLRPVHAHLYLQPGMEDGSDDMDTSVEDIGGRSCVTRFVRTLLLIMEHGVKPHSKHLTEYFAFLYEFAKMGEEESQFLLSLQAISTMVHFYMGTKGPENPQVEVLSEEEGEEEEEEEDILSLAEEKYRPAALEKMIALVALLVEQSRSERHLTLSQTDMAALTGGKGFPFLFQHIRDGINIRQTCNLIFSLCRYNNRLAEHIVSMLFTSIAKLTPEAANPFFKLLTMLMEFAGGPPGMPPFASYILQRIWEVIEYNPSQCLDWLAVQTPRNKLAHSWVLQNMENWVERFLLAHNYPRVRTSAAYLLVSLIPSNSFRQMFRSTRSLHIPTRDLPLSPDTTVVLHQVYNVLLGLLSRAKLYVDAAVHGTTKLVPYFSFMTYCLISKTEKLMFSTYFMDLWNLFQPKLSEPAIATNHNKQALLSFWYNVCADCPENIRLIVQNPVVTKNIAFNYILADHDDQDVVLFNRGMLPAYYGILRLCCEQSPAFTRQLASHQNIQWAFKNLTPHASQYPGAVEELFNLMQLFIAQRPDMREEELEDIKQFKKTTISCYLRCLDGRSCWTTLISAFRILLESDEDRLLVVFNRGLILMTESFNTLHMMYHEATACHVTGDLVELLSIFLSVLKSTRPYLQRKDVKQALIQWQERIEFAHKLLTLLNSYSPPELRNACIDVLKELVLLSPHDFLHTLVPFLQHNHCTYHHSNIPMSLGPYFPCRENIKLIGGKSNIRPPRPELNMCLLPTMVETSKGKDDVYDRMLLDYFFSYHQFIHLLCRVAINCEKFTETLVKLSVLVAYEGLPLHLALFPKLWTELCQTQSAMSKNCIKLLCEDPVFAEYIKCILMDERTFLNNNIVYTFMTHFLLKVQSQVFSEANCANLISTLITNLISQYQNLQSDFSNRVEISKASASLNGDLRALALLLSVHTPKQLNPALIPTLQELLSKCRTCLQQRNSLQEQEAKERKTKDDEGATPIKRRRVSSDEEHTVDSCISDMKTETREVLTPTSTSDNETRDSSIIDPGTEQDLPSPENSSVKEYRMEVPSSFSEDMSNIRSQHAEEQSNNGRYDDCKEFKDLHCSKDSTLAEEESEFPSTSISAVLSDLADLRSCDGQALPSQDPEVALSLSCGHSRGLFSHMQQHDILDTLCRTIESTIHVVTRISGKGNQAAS

Cc1n[nH]c(=O)c2c(NC(=O)CCl)oc(C)c12
inactive: [1] -0.107 | [2] 0.103 | [3] 0.0131 | [4] 0.082 | [5] 0.0593
